# Sampled rows, rich in hits. Any-hit rate of the full collection: about 27%.
# Cav32 inh: human Cav3.2 channel inhibition, primary screen; Cav3.2-expressing cells, Fluo-4 calcium fluorescence FDSS; hits give low values; B-score at 10 µM; O95180; 4% of 100,000 active;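 active = single-dose well whose peak fluorescence ratio is a statistical outlier from its plate by either plate-standardised score or position-corrected B-score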
# CYP2C9 inhib: blocks human cytochrome P450 2C9; P11712; CYP2C9 Supersomes, luciferin-H conversion, luminescence; inhibition, % at 5 µM; 20% of 96,000 active; AID 777;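 active = blocking of liver enzyme CYP2C9 beyond about 50% at 5 µM, limit read from the data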
# CYP2C19 inhib: human CYP2C19 inhibition. P33261. CYP2C19 Supersomes, luciferin-H EGE luminescence, 30 min. inhibition, % at 5 µM. 21% of 96,000 active. AID 778;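 active = CYP2C19 inhibition above a set limit at 5 µM in the primary screen, cut at about 50% in these data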;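 note: plate controls were negative control wells for no effect and 2.5 mM tranylcypromine positive control for full effect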
# CYP2C9 activ: CYP2C9 (human) activation; P11712; recombinant CYP2C9, luciferin-H conversion, luminescence; hits give high values; factor 1 = untreated enzyme, 0 = blocked; activation factor at 5 µM; 1.4% of 96,000 active; AID 1024;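 active = activation factor of 2 or more for CYP2C9 at a 5 µM dose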;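 note: 0 = sulfaphenazole-blocked wells and 1 = vehicle-only wells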
# CYP2C19 activ: activators of human cytochrome P450 2C19; P33261; recombinant CYP2C19, luciferin-H EGE luminescence; hits give high values; 0 = fully inhibited enzyme, 1 = untreated enzyme; activation factor at 5 µM; 96,000 tested, under 10 active; AID 1025;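 active = activation factor of at least 2 at 5 µM in the primary screen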;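 note: 0 = wells with 2.5 mM tranylcypromine and 1 = vehicle-only wells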
# The depositor's hits bear a star; x = not tested or not shown.
SMILES,Cav32 inh,CYP2C9 inhib,CYP2C19 inhib,CYP2C9 activ,CYP2C19 activ
COc1cc(NC(=O)c2ccco2)c(OC)cc1NC(=O)Nc1ccccc1Cl,0.27,60*,85*,0.4,0.2
COC(=O)c1ccccc1N1C(=O)[C@@H]2C(c3ccc(Br)cc3)=NO[C@@H]2C1=O,-1.1,46,99*,0.5,0
CCOc1ccc(/C=N/O)cc1,-0.44,14,55*,0.9,0.4
Cc1ccc(-c2noc(CCC(=O)Nc3ccc(C)cn3)n2)cc1,0.012,12,-15,0.9,1.1
CC(=O)c1cccc(NS(=O)(=O)c2ccc(N/C=C\C(=O)c3ccc(F)cc3)cc2)c1,0.25,29,14,0.7,0.9
c1ccc(CCNc2ncnc3nc[nH]c23)cc1,0.67,13,38,0.9,0.6
COC(=O)CC1SC(=O)NC1=Nc1ccc(C)cc1 (stereo not given),0.26,23,75*,0.8,0.2
CC1(CC(=O)O)SC(=O)NC1=O (stereo not given),x,-36,-15,1.4,1.1
CCC(C)(C)n1nnnc1C(c1ccc(OC)c(OC)c1)N1CCN(c2ccccc2)CC1 (stereo not given),-1,71*,68*,0.3,0.3
Cc1cc(NC(=O)CSc2nc3ccccc3n2CC(=O)N2CCCCC2)no1,-2.4,25,34,0.8,0.7
CCCC(=O)Nc1ccc(NC(=O)c2ccccn2)cn1,-0.023,-21,18,1.2,0.8
O=C(Nc1nc(COc2ccccc2)cs1)C1CCC1,-3.1,x,x,x,x
Cc1[nH]n(C(C)(C)C)c(=O)c1Sc1ccc(Cl)cc1,-0.89,54*,54*,0.5,0.5
COC(=O)c1cc(=O)n(Cc2ccc3c(c2)OCO3)c(=Nc2ccc(F)cc2)s1,-1,16,8,0.8,0.9
Cc1cc2nnc(SCC(=O)OC(C)C)n2c2ccccc12,0.33,-160,24,2.6*,0.8
Cc1ccc(S(=O)(=O)NC(C)(C)CSc2nnc(N)s2)cc1,0.22,80*,99*,0.2,0
O=C1CCCC2=C1C(c1ccc(OS(=O)(=O)c3ccc(Cl)cc3)cc1)C1=C(CCCC1=O)O2,0.49,-17,-10,1.2,1.1
CC1=C(C(N)=O)C(c2ccccn2)n2nc(SCc3ccccc3)nc2N1 (stereo not given),0.092,x,x,x,x
CC1(c2nnc(-c3ccncc3)o2)CC(c2ccc(F)cc2)=NO1 (stereo not given),0.76,x,x,x,x
CC(C)(C)c1cc(CN2CCOCC2)c(C(=O)O)o1,-3.6,-17,-18,1.2,1.2
CC1NC(=O)N(C)C2NC(=O)N(C)C(c3ccccc3)C12 (stereo not given),0.52,0,-1,1,1
COc1ccc(S(=O)(=O)N(C)CC(=O)Nc2ccc3c(c2)OCO3)cc1OC,0.73,15,25,0.9,0.8
CCC1=C(OC(=O)N(CC)CC)N2C(=O)OC(=NCCc3c[nH]c4ccccc34)[C@]2(Cc2ccccc2)[C@H]2C1=CC[C@H]1C(=O)N(C)C(=O)[C@H]12,-0.33,x,x,x,x
CCCOC1(NC(=O)c2ccccc2)C(C)=CC(=O)C=C1C,-0.019,-9,26,1.1,0.7
Cc1cc(C)nc(SCCCn2c(=O)[nH]c3ccccc32)n1,1.1,-39,97*,1.4,0
SMILES,Cav32 inh,CYP2C9 inhib,CYP2C19 inhib,CYP2C9 activ,CYP2C19 activ
O=C(OCC(=O)N1CCc2ccccc21)c1cccnc1Cl,0.83,2,9,1,0.9
COc1ccc2c(-c3ccccc3)cc(=O)[nH]c2c1,-0.3,41,5,0.6,0.9
COc1ccc(S(=O)(=O)N2CCC(C(=O)NCc3ccccn3)CC2)cc1Cl,-0.13,-120,32,2.2*,0.7
COc1ccccc1/C=C/CN1CCN(c2ccccc2)CC1,-0.19,-16,82*,1.2,0.2
Cc1cc(NS(=O)(=O)c2ccc(NC(=S)NC(=O)c3ccc(Cl)cc3Cl)cc2)no1,0.65,25,0,0.7,1
COc1ccc(CNC(=O)CN2CCC(C(=O)c3ccc(OC)cc3)CC2)cc1,0.021,70*,63*,0.3,0.4
O=C(c1cccc(Cl)c1)c1nn(-c2ccccc2)c(=O)cc1C(F)(F)F,-3.1,28,42,0.7,0.6
CCOC(=O)C[C@H]1c2ccccc2S(=O)(=O)N1C1CC1,0.55,x,x,x,x
O=C(Nc1ccc2c(c1)OCO2)C(c1ccccc1)N1CCC2(CC1)OCCO2 (stereo not given),0.91,79*,90*,0.2,0.1
Cc1noc(C)c1C(=O)OCC(=O)c1c(N)n(CC(C)C)c(=O)n(C)c1=O,-0.19,38,1,0.6,1
COc1cc(C2NC(=O)NC(C)=C2C(=O)OC2CCCC(C)C2)ccc1O (stereo not given),-1.8,16,9,0.8,0.9
O=C(Nc1cccc(NC(=O)c2ccccc2[N+](=O)[O-])n1)c1ccccc1[N+](=O)[O-],0.71,43,30,0.6,0.7
O=C(Nc1sc2c(c1C(=O)NC1CCCCC1)CCC2)c1ccco1,-1.4,49,3,0.5,1
Clc1ccc(Oc2nc(Oc3ccc(Cl)cc3)nc(N3CCOCC3)n2)cc1,-3.7,15,15,0.8,0.9
Cn1c(=O)c2c(nc(NCc3ccccc3)n2Cc2ccc(F)cc2)n(C)c1=O,-6.8*,x,x,x,x
CNC(=O)c1csc(-c2ccc(C)cc2)n1,-0.58,29,13,0.7,0.9
O=C(NCCOC(=O)c1ccc(S(=O)(=O)N2CCOCC2)cc1)c1cccnc1,-0.18,23,2,0.8,1
c1ccc(Cn2nnnc2C(c2ccncc2)N2CCOCC2)cc1 (stereo not given),0.014,22,37,0.8,0.6
CCC/C(=N\NC(=O)c1csc(C)c1C)c1cccs1,-1,-19,67*,1.2,0.3
COc1ccc(CNC(=O)C(C)OC(=O)c2cccn2C)cc1 (stereo not given),-1.2,36,78*,0.6,0.2
CCC(C)(C)n1nnnc1C(c1ccc(OC)c(OC)c1)N1CCN(c2cccc(OC)c2)CC1 (stereo not given),-1.9,86*,56*,0.1,0.4
COc1ccc(-c2nc(-c3cccc(C)c3)[nH]c(=O)c2C#N)cc1,-0.1,52*,-12,0.5,1.1
COCCN1C(=O)C(O)=C(C(=O)c2ccco2)C1c1cccc(Oc2ccccc2)c1 (stereo not given),-3.8*,32,-15,0.7,1.1
CC(=O)c1ccc(NC(=O)C2CCCN2S(=O)(=O)c2ccc(F)cc2)cc1 (stereo not given),1.8,74*,66*,0.3,0.3
Cc1ccccc1CN1CCN(CC(=O)NCc2ccc3c(c2)OCO3)C1=O,0.13,76*,15,0.2,0.8
CCNC(=O)COC(=O)C1C(C(=O)OCC)=C(C)NC(C)=C1C(=O)OCC,-0.61,75*,86*,0.3,0.1
